PubChem BioAssay (NCATS)
Activity calls are given as the source filed them. Calls follow the shape of the dose curve; as a rule, active = well fitted inhibition curve with a large enough effect; inconclusive = small, poorly fitted or top-dose-only effect; inactive = flat fitted curve, though single readings scatter.

tested on: Nanoluciferase (engineered Oplophorus gracilirostris luciferase); experiment: Primary Nanoluciferase (NLuc) qHTS assay for identification of artifact compounds. (AID 1845222); conditions: NLuc-conditioned medium, Nano-Glo luminescence, 5 min; series mostly up to 54.1 µM; activity, negative = inhibition: at the top concentration;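 also: 0% = DMSO and -100% = no enzyme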
Procedure, shortened: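 Compounds are pinned into diluted (1:55) conditioned medium of NLuc-expressing S16 cells and held 15 min at room temperature protected from light. Nano-Glo substrate follows, and luminescence is read 5 min later.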

Row | Structure (SMILES) | activity, negative = inhibition
1 | COc1c2c(c(C)c3c1C(=O)OC3)O[C@@]1(C)C[C@@H](O)[C@]34O[C@](OC)(CC[C@]3(C)[C@H]1C2)OC4(C)C | 1.25% [at 25.7 µM] (inactive)
2 | CC(c1c[nH]c2ccccc12)C(O)C(=O)O (configuration not stated) | -2.12% (inactive)
3 | C[C@@]12C[C@]3(O)O[C@H](O1)[C@]1(COC(=O)c4ccccc4)[C@H]3C[C@@]12O[C@@H]1O[C@H](COC(=O)c2ccccc2)[C@@H](O)[C@H](O)[C@H]1O | 0.393% [at 25.7 µM] (inactive)
4 | COc1cc(C(=O)OC[C@H]2O[C@H](O[C@@]3(CO)O[C@@H](CO)[C@H](O)[C@H]3O)[C@H](O)[C@@H](O)[C@@H]2O)ccc1O | 0.482% [at 25.7 µM] (inactive)
5 | CC(C)=CCC[C@](C)(O[C@@H]1O[C@H](CO[C@@H]2OC[C@@H](O)[C@H](O)[C@H]2O)[C@@H](O)[C@H](O)[C@H]1O)[C@H]1CC[C@]2(C)[C@@H]1[C@H](O)C[C@@H]1[C@@]3(C)CC[C@H](O[C@@H]4O[C@H](CO)[C@@H](O)[C@H](O)[C@H]4O[C@@H]4O[C@H](CO)[C@@H](O)[C@H](O)[C@H]4O)C(C)(C)[C@@H]3CC[C@]12C | 3.74% [at 25.7 µM] (inactive)
6 | C=C1CCC2C(C)(CO[C@@H]3O[C@H](CO)[C@@H](O)[C@H](O)[C@H]3O)C(O)CCC2(C)C1C(=O)CC1=CCOC1=O (some centres not stated) | 2.23% [at 25.7 µM] (inactive)
7 | CN1CC[C@@H](NC(=O)Nc2ccc(C#N)cc2)C[C@@H]1c1nc2ccccc2[nH]1 | 3.13% (inactive)
8 | C=C1CCC[C@]2(C)C[C@]3(O)OC(=O)C(C)=C3C[C@@H]12 | -1.36% (inactive)
9 | CC(=O)OCC1=C[C@H](O)[C@@H]2C(C(=O)O)=CO[C@@H](O[C@@H]3O[C@H](CO)[C@@H](O)[C@H](O)[C@H]3O)[C@H]12 | 2.62% [at 25.7 µM] (inactive)
10 | CC1OC(OC2C(CO)OC(OCC3OC(OC(=O)C45CCC(C)(C)CC4C4=CCC6C7(C)CCC(OC8OC(C(=O)O)C(O)C(OC9OC(CO)C(O)C(O)C9O)C8O)C(C)(C)C7CCC6(C)C4(C)CC5)C(O)C(O)C3O)C(O)C2O)C(O)C(O)C1O (configuration not stated) | 0% [at 11.6 µM] (inactive)
11 | CC1CCC2C(C)(C)C(O)CCC2(C)C12Cc1c(O)cc3c(c1O2)C(N)=NC3 (configuration not stated) | 4.85% (inactive)
12 | C=C1CC2C3(C)C(OC(C)=O)CC(=O)OC(C)(C)C3C(O)C(OC(C)=O)C2(C)C2C(=O)OC(C)C(=O)C12C (configuration not stated) | -1.09% [at 25.7 µM] (inactive)
13 | COC(=O)C1=CO[C@@H](O[C@@H]2O[C@H](CO)[C@@H](O)[C@H](O)[C@H]2O)[C@@H]2[C@@H](C)[C@@H](O)C[C@H]12 | 4.49% (inactive)
14 | O=C(O[C@H]1[C@@H]2C=CO[C@@H](O[C@@H]3O[C@H](CO)[C@@H](O)[C@H](O)[C@H]3O)[C@@H]2[C@@]2(CO)O[C@@H]12)c1ccc(O)c(O)c1 | 2.79% [at 25.7 µM] (inactive)
15 | C=C1[C@H]2[C@H](O[C@@H]3O[C@H](COC(=O)/C=C/c4cc(OC)c(O)c(OC)c4)[C@@H](O)[C@H](O)[C@H]3O)OC=C(C(=O)O)[C@H]2C[C@@H]1O | 1.7% [at 25.7 µM] (inactive)
16 | NC1CCC(N[C@@H]2C[C@H]2c2ccccc2)CC1 (some centres not stated) | 2.4% (inactive)

Row | Structure (SMILES) | activity, negative = inhibition
17 | c1ccc(Nc2nc3c(s2)CCCc2[nH]ncc2-3)nc1 | 1.27% (inactive)
18 | COC12CC3C(C(C)C1=CC(=O)O2)C(O)C(OC(C)=O)C1C(C)(C)C(OC(C)=O)CCC31C (configuration not stated) | 0% [at 25.7 µM] (inactive)
19 | CC(=O)OCCC(C)CCC1C(C)(O)CCC2C(C)(C)CCCC21C (configuration not stated) | 0.857% (inactive)
20 | FC(F)(F)c1cc(C(F)(F)F)c2ccc3nc(-c4nnco4)cn3c2n1 | 2.1% (inactive)
21 | C=CC1C(O[C@@H]2O[C@H](CO)[C@@H](O)[C@H](O)[C@H]2O)OC=C(C(=O)OC)C1Cc1nccc2c1[nH]c1ccccc12 (some centres not stated) | 0% [at 25.7 µM] (inactive)
22 | O=C(/C=C/c1ccc(O)c(O)c1)OCc1ccccc1O[C@@H]1O[C@H](CO)[C@@H](O)[C@H](O)[C@H]1O | 0.422% [at 25.7 µM] (inactive)
23 | C=C1CC[C@@H]2[C@](C)(CO[C@@H]3O[C@H](CO)[C@@H](O)[C@H](O)[C@H]3O)CCC[C@@]2(C)[C@@H]1CCC1=CCOC1=O | -1.72% [at 25.7 µM] (inactive)
24 | CC1(C)NC2N(C1=O)c1ccccc1C2(O)CC(C(=O)O)n1cnc2ccccc2c1=O (configuration not stated) | 2.19% [at 25.7 µM] (inactive)
25 | OC[C@H]1O[C@@H](OCCc2ccc(O)cc2)[C@H](O)[C@@H](O)[C@@H]1O | -2.73% (inactive)
26 | COC1(CC(C)C)NC(=O)C(O)(Cc2ccccc2)NC1=O (configuration not stated) | 4.43% (inactive)
27 | CC1=CC(=O)C[C@H]2[C@@H]1CC[C@@H](C)[C@]21CO[C@H](c2ccoc2)C1=O | 0.851% (inactive)
28 | Cc1ccc(C(=O)Nc2ccc(Oc3cc4cnn(C)c4cc3-c3cn[nH]c3)c(F)c2)c(=O)n1-c1ccc(F)cc1 | 3.85% (inactive)
29 | CC(=O)OC[C@@]12[C@H](O)C[C@@H](C)[C@]3(C[C@@H](c4ccoc4)OC3=O)[C@H]1C[C@H](O)C[C@]21CO1 | -1.61% [at 25.7 µM] (inactive)
30 | CC1CCC2(O1)C(C)(C)CC(O[C@@H]1O[C@H](CO[C@@H]3OC[C@](O)(CO)[C@H]3O)[C@@H](O)[C@H](O)[C@H]1O)CC2(C)O (some centres not stated) | 2.66% [at 25.7 µM] (inactive)
31 | COc1cccc2c1CCC[C@H]2CN(C)CCc1ccc2ccoc2c1 | 0% (inactive)
32 | CCOC(=O)[C@H](CCc1ccccc1)CC1(C(=O)N[C@H]2CCc3ccccc3N(CC(=O)O)C2=O)CCCC1 | -3.93% (inactive)
